Screens as filed in PubChem BioAssay.
A selection: hits, their analogues and other compounds. The true share with any hit is near 2.4%.
D2 PAM-1 = positive allosteric modulators of human D2 dopamine receptor | 0.23% of 360,000 active | potentiation, % (no concentration beside the values) | DiscoveRx D2 beta-arrestin cells, luminescence, 90 min; 100% = 57 uM dopamine signal | P14416 | AID 624464; in the data active means potentiation above about 50%; inconclusive means mostly about 30% to 49%
Target sequence (P14416 whole entry, looked up): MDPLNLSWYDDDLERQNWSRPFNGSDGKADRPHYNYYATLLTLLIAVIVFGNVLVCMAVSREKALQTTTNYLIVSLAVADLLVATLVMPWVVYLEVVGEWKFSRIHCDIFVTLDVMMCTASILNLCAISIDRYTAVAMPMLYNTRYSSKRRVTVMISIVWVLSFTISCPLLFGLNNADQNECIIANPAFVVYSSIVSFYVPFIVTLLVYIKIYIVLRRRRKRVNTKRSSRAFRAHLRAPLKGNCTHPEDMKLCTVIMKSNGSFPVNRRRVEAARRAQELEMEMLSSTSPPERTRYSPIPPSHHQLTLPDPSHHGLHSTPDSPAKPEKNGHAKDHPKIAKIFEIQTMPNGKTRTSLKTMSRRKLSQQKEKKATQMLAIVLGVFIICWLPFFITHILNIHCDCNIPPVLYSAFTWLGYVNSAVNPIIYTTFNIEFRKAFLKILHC
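D2 cells co-treated with compound plus 50 nM dopamine (EC20) for 90 min at 37 deg C to detect potentiation. Beta-arrestin recruitment was read as enzyme-fragment luminescence after 1 h at ambient temperature. Full response was set by 57 uM dopamine.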
D2 antag = antagonists of human D2 dopamine receptor. 2% of 340,000 active. HEK293 TREx D2 cells, calcium flux, dopamine EC80. AID 485344. inhibition, % at 10 µM; in the data active means inhibition above about 30%; inactive means below that, where a call was filed; further: 0% is about no effect
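Tetracycline-induced HEK293 TREx cells expressing D2 receptor forced-coupled to calcium signalling, loaded with no-wash calcium dye. Compounds added and calcium flux read 180 s, then dopamine added at EC80 and read a further 180 s.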
D2 ag-1 = agonists of human D2 dopamine receptor (beta-arrestin). 0.084% of 360,000 active. P14416. AID 624465. activation, % (no concentration beside the values). DiscoveRx PathHunter D2 beta-arrestin, luminescence, 90 min; 100% = 57 uM dopamine signal; in the data active means activation above about 40%; inconclusive means between about 15% and that limit
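DiscoveRx PathHunter D2 beta-arrestin cells (2,100/well) attached overnight, then compound-stimulated 90 min at 37 C in HBSS/10 mM HEPES/0.1% Tween-20 buffer; beta-galactosidase complementation read by luminescence after 1 h at ambient temperature. Dopamine 57 uM final (EC100) as control.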
D2 PAM-2 = positive allosteric modulators of human D2 dopamine receptor | P14416 | HEK293 T-REx D2, calcium flux, EC20 dopamine potentiation | potentiation, % at 10 µM | 0.34% of 340,000 active | AID 485347;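 active means potentiation over 3 SD above the plate norm, cut at about 30% in these data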; further: 0% is about no effect
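Tetracycline-induced Hek293 Trex D2 cells, force-coupled to calcium, loaded with no-wash calcium dye. Compound added with 180 s kinetic read for agonism, then EC20 dopamine and a further 180 s read for potentiation.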
D2 ag-2 = activates the human D2 dopamine receptor. P14416. HEK293 T-REx D2 cells, calcium flux agonist mode. activation, % at 2 µM. 0.53% of 340,000 active. AID 485358;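 active means activation over 3 SD above normal in the single-dose calcium agonist read, cut at about 30% in these data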; further: 0% is about no effect
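Calcium-flux readout, 1 cycle/sec over 180 s following compound pin transfer, in inducible HEK293 Trex D2 cells (force-coupled); dopamine controls included. Positive calcium responses during this window marked compounds as potential agonists.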
* = called active by the depositor; ? = inconclusive; nt = no result given.

SMILES	D2 PAM-1	D2 antag	D2 ag-1	D2 PAM-2	D2 ag-2
Cc1ccc(C)c(S(=O)(=O)c2nnn3c2nc(NC(C)C)c2sccc23)c1	nt	nt	nt	5	-1
COc1ccccc1C1Nc2c(sc3nc(C)cc(C)c23)C(=O)N1c1ccccc1 (centres undefined)	nt	nt	nt	-4	nt
OC(COc1ccc(Cl)cc1)CN1CCC(Cc2ccccc2)CC1 (centres undefined)	-30	22	1	-27	1
COc1ccc(CCNC(=O)c2cnn(-c3ccc(F)cc3)c2C2CCN(C(=O)OC(C)(C)C)CC2)c(OC)c1	nt	nt	nt	-12	-2
Cc1ccc([N+](=O)[O-])cc1NC(=O)Nc1onc(C)c1C	-56	47*	-10	-20	-2
Cc1cc(Br)ccc1NS(=O)(=O)c1c(C)[nH]c(=O)[nH]c1=O	-3	1	-4	0	0
Cc1ccc2c(c1)NC(=O)C(CC(=O)NCCCN1CCN(c3cc(Cl)ccc3C)CC1)O2 (centres undefined)	-8	53*	1	-28	0
Cc1ccc(OCCC(=O)OCC(=O)N2CCN(S(=O)(=O)c3ccc(C)cc3C)CC2)cc1	9	-13	2	17	0
Cc1oc(-c2ccccc2Cl)nc1CSc1nc2c(c(=O)[nH]1)CCC2	9	35*	14	5	0
COc1cccc(OC)c1OCCCCN1CCCC1	-31	3	0	-11	0
O=C(Nc1ccc(F)cc1F)c1cc2c(=O)n3ccccc3nc2s1	nt	nt	nt	18	nt
COc1ccc(-c2c(-c3ccccc3)c(C(=O)C(=O)NCCCN(C)C)n3ccc4cc(OC)c(OC)cc4c23)cc1OC	-16	48*	-2	-24	0
COc1ccccc1N1CCN(CCCC(=O)c2ccc(F)cc2)CC1	-35	70*	-3	-24	-1
CC(=O)NC12CC3CC(C1)CC(C(=O)OCC(=O)Nc1c(F)cccc1F)(C3)C2	-7	37*	1	-6	0
Cc1ccccc1OCCN1CCC(Cc2ccccc2)CC1	-20	46*	-3	-27	0
CC(=O)C1=NOC(CNC(=O)c2c(-c3ccccc3Cl)noc2C)C1 (centres undefined)	-2	-6	7	32*	0
O=c1[nH]cc(NCc2ccccc2)c(=O)[nH]1	-10	nt	0	nt	nt
C=C1CC(C)OC(c2ccccc2OCC(O)CN2CCCCC2)C1 (centres undefined)	5	65*	-1	-8	0
O=C(NCCN1CCC(Cc2ccccc2)CC1)C1CCCN(S(=O)(=O)c2cnc[nH]2)C1 (centres undefined)	-5	-23	-4	-12	14
CCN1CCCC1CNC(=O)c1ccc(N2CCOCC2)c(NS(=O)(=O)c2ccc(OC)cc2)c1 (centres undefined)	-17	33*	-1	-13	0
Cc1ccc2c(c1)c1c(c(=O)n(-c3ccccc3C)c(=O)n1CC(=O)NCCC1=CCCCC1)n2C	nt	nt	nt	-7	nt
Cc1cccc(N2C(S)=C(C#N)C(=O)NC2c2ccco2)c1 (centres undefined)	-3	22	0	6	0
O=C(NCCCN1CCCCC1)c1ccc(CS(=O)c2ccc(F)cc2)o1 (centres undefined)	-4	32*	-2	-4	1
CN1CCN(CCC=C2c3ccccc3Sc3ccc(S(=O)(=O)N(C)C)cc32)CC1	-3	77*	1	-17	1
O=C(c1cc(COc2c(F)cccc2F)on1)N1CCC(c2ccccc2Cl)C1 (centres undefined)	-14	-1	-2	32*	0
SMILES	D2 PAM-1	D2 antag	D2 ag-1	D2 PAM-2	D2 ag-2
Cc1cc(C)c2c(=O)n(CC(=O)NCCCN3CCOCC3)sc2n1	-5	3	3	-4	0
CC(C)Cc1cc(CN2CCC(CO)(Cc3ccccc3)CC2)[nH]n1	-18	47*	0	-23	-1
CCCN(C(=O)c1cc2c(=O)oc3ccccc3c2s1)c1ccccc1C	nt	nt	nt	-2	1
CCNC(=O)c1cnc2sc(N3CCC(C)CC3)nn2c1=O	nt	nt	nt	-3	0
CCCCCC(=O)Nc1ccc2oc(-c3cncc(Br)c3)nc2c1	-9	-16	0	11	1
CC(C)C(c1nnnn1Cc1ccc(F)cc1)N1CCN(C2CCCC2)CC1 (centres undefined)	-3	56*	-4	8	0
Cc1cc(NC(=O)C2CCN(S(=O)(=O)Cc3ccccc3)CC2)ccc1-n1cnnn1	6	30*	-2	1	1
CC(C)(C)NCC(O)(c1ccc(Cl)cc1)c1ccc(Cl)cc1	-4	-2	-1	-8	0
